Source: the supplement of paper PMC10849652
Of roughly 8,800 targets only a part is listed; those with a hit were picked by preference. About 0.5% of all pairs of compound and target were hits.

What was measured:
Experiment in all cases: log2 fold change, soluble protein after heating vs DMSO (PISA); higher = thermal stabilisation; K562 lysate, 10 uM; active = over 0.2 and 3.5 SD of the protein, either way, in both replicates (recomputed)
lapatinib = compound: CS(=O)(=O)CCNCc1ccc(-c2ccc3ncnc(Nc4ccc(OCc5cccc(F)c5)c(Cl)c4)c3c2)o1 [lapatinib]
Method in brief: (§1)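 Thermal stability, expressed as log-two fold change relative to solvent controls, is given from duplicates. Crude K562 extract in PBS pH 7.4 with 1 mM MgCl2, at 1 mg/mL protein, was treated with 10 μM compound for 30 min and heated in aliquots for 3 min across 48°C-58°C. After pooling, adjustment to 0.5% NP-40 at 4°C and centrifugation at 21,000xg for 90 min, supernatant protein was measured by TMTpro 16plex LC-MS/MS with channel sums equalised.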

pictilisib = compound: CS(=O)(=O)N1CCN(Cc2cc3nc(-c4cccc5[nH]ncc45)nc(N4CCOCC4)c3s2)CC1 [pictilisib]
Method in brief: as §1

crizotinib = compound: C[C@@H](Oc1cc(-c2cnn(C3CCNCC3)c2)cnc1N)c1c(Cl)ccc(F)c1Cl [crizotinib]
Method in brief: as §1

[1] = compound: C[C@H](C1=CC=C(C=C1)C(=O)NC2=C3C=CNC3=NC=C2)N
Method in brief: as §1

duvelisib = compound: C[C@H](Nc1ncnc2nc[nH]c12)c1cc2cccc(Cl)c2c(=O)n1-c1ccccc1 [duvelisib]
Method in brief: as §1

gandotinib = compound: Cc1cc(Nc2cc(CN3CCOCC3)c3nc(C)c(Cc4ccc(Cl)cc4F)n3n2)n[nH]1 [gandotinib]
Method in brief: as §1

tozasertib = compound: Cc1cc(Nc2cc(N3CCN(C)CC3)nc(Sc3ccc(NC(=O)C4CC4)cc3)n2)n[nH]1 [tozasertib]
Method in brief: as §1

doramapimod = compound: Cc1ccc(-n2nc(C(C)(C)C)cc2NC(=O)Nc2ccc(OCCN3CCOCC3)c3ccccc23)cc1 [doramapimod]
Method in brief: as §1

bafetinib = compound: Cc1ccc(NC(=O)c2ccc(CN3CC[C@H](N(C)C)C3)c(C(F)(F)F)c2)cc1Nc1nccc(-c2cncnc2)n1 [bafetinib]
Method in brief: as §1

[2] = compound: Cc1cccc(CC(=O)N2CCc3c2ccc(-c2cn(C)c4ncnc(N)c24)c3F)n1
Method in brief: as §1

Measured: log2 fold change

NFAT5 isoform 5 (UniProt O94916)
inactive: lapatinib 0.033 | pictilisib -0.002 | crizotinib 0.053 | [1] -0.053 | duvelisib -0.041 | gandotinib 0.045 | tozasertib -0.039 | doramapimod 0.007 | bafetinib -0.041 | [2] 0.008

NT5DC2 isoform 2 (UniProt Q9H857)
Chain of UniProt Q9H857 (Q9H857 whole entry, looked up): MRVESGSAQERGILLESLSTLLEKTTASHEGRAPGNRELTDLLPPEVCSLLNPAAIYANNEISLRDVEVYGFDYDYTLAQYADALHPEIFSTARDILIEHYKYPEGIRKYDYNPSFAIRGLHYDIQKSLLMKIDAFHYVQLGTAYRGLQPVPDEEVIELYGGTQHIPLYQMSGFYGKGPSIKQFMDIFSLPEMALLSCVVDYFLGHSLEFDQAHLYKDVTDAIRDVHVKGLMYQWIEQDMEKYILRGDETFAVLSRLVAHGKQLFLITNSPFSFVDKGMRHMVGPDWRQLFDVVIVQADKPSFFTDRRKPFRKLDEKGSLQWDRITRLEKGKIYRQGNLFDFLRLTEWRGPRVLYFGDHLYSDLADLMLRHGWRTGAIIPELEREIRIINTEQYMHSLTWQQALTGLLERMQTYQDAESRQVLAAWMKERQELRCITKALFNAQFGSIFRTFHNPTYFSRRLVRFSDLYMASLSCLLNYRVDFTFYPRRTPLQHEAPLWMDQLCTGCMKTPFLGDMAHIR
inactive: lapatinib -0.036 | pictilisib -0.019 | crizotinib 0.004 | [1] -0.018 | duvelisib -0.01 | gandotinib 0.021 | tozasertib -0.019 | doramapimod -0.029 | bafetinib -0.027 | [2] -0.027

MVB12A (UniProt Q96EY5)
inactive: lapatinib 0.012 | pictilisib -0.027 | crizotinib -0.025 | [1] 0 | duvelisib -0.04 | gandotinib -0.031 | tozasertib -0.046 | doramapimod 0.012 | bafetinib -0.015 | [2] -0.031

NUP98 (UniProt P52948)
inactive: lapatinib 0.007 | pictilisib -0.041 | crizotinib 0.017 | [1] -0.014 | duvelisib -0.04 | gandotinib 0.01 | tozasertib -0.033 | doramapimod -0.024 | bafetinib -0.024 | [2] 0.043

NNMT (UniProt P40261)
inactive: lapatinib -0.017 | pictilisib 0.037 | crizotinib -0.065 | [1] -0.072 | duvelisib 0.066 | gandotinib 0.015 | tozasertib 0 | doramapimod 0.013 | bafetinib -0.066 | [2] -0.001

OGT (UniProt O15294)
inactive: lapatinib -0.006 | pictilisib -0.038 | crizotinib -0.038 | [1] -0.016 | duvelisib -0.016 | gandotinib -0.086 | tozasertib 0.016 | doramapimod 0.009 | bafetinib -0.011 | [2] -0.029

NNT (UniProt Q13423)
inactive: lapatinib -0.047 | pictilisib -0.046 | crizotinib 0.03 | [1] 0.013 | duvelisib 0.039 | tozasertib -0.014 | doramapimod 0.011 | bafetinib -0.006 | [2] 0.003
active: gandotinib -0.445

MYCBP2 (UniProt O75592)
inactive: lapatinib -0.042 | pictilisib -0.026 | crizotinib -0.07 | [1] -0.028 | duvelisib 0.023 | gandotinib 0.054 | tozasertib 0.023 | doramapimod 0.016 | bafetinib -0.004 | [2] 0.114

ORC2 (UniProt Q13416)
inactive: lapatinib 0.016 | pictilisib -0.049 | crizotinib -0.074 | [1] 0.063 | duvelisib -0.068 | gandotinib -0.087 | tozasertib -0.017 | doramapimod -0.007 | bafetinib -0.034 | [2] 0.011

MRPL53 (UniProt Q96EL3)
inactive: lapatinib 0.022 | pictilisib -0.004 | crizotinib 0.031 | [1] 0.079 | duvelisib 0 | gandotinib -0.04 | tozasertib 0.016 | doramapimod 0.009 | bafetinib 0.005 | [2] 0.012

NBN (UniProt O60934)
inactive: lapatinib 0.008 | pictilisib -0.006 | crizotinib -0.028 | [1] 0.033 | duvelisib -0.006 | gandotinib -0.05 | tozasertib 0.032 | doramapimod 0.001 | bafetinib -0.016 | [2] -0.026

NR2C2 isoform 2 (UniProt P49116)
inactive: lapatinib -0.014 | pictilisib -0.025 | crizotinib -0.004 | [1] 0.064 | duvelisib -0.014 | gandotinib -0.079 | tozasertib -0.005 | doramapimod -0.004 | bafetinib 0.145 | [2] -0.025

NUDT4 isoform 2 (UniProt Q9NZJ9)
inactive: lapatinib -0.002 | pictilisib 0.006 | crizotinib -0.018 | [1] -0.055 | duvelisib -0.013 | gandotinib 0.061 | tozasertib 0.065 | doramapimod -0.009 | bafetinib -0.006 | [2] 0.011

PANK1 (UniProt Q8TE04)
Chain of UniProt Q8TE04 (Q8TE04 whole entry, looked up): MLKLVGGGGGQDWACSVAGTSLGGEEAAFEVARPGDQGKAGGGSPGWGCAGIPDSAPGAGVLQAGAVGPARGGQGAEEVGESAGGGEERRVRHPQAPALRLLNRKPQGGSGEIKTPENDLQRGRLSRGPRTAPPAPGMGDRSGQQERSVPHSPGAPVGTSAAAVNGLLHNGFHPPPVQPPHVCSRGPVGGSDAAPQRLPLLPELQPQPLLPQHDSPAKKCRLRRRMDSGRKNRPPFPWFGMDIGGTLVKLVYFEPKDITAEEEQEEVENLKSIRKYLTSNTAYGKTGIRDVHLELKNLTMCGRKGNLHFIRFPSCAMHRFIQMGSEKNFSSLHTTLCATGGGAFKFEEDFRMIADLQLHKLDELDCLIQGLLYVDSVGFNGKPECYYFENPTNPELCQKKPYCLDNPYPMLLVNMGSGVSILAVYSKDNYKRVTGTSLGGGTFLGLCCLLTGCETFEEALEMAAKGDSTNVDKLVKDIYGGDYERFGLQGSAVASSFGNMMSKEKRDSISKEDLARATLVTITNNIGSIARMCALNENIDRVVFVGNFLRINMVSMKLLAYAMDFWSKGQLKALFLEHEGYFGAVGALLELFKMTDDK
active: gandotinib -0.31
inactive: lapatinib -0.008 | pictilisib 0.151 | crizotinib -0.018 | [1] 0.106 | duvelisib 0.099 | tozasertib 0.069 | doramapimod 0.041 | bafetinib -0.062 | [2] -0.253

OTUD7B (UniProt Q6GQQ9)
inactive: lapatinib 0.033 | pictilisib 0.025 | crizotinib -0.099 | [1] 0.006 | duvelisib -0.041 | gandotinib 0.032 | tozasertib -0.01 | doramapimod -0.012 | bafetinib -0.003 | [2] 0.003

NGLY1 (UniProt Q96IV0)
inactive: lapatinib -0.017 | pictilisib -0.002 | crizotinib -0.058 | [1] 0.038 | duvelisib -0.001 | gandotinib -0.053 | tozasertib -0.025 | doramapimod -0.013 | bafetinib -0.048 | [2] 0.04

MT-CYB (UniProt P00156)
active: [1] -0.856 | gandotinib 0.568
inactive: lapatinib -0.054 | pictilisib -0.025 | crizotinib -0.126 | duvelisib 0.094 | tozasertib -0.074 | doramapimod -0.05 | bafetinib 0.05 | [2] 0.385

NR2F2 (UniProt P24468)
inactive: lapatinib 0.06 | pictilisib 0.072 | crizotinib -0.022 | [1] -0.163 | duvelisib -0.046 | gandotinib -0.153 | doramapimod -0.005 | bafetinib 0.037 | [2] -0.023

NSA2 (UniProt O95478)
inactive: lapatinib 0.014 | pictilisib -0.088 | [1] -0.036 | duvelisib -0.055 | gandotinib 0.159 | tozasertib -0.086 | bafetinib 0.064 | [2] 0.221

NUMB isoform 2 (UniProt P49757)
inactive: duvelisib 0.023

MYH6 (UniProt P13533)
active: pictilisib -1.52
inactive: lapatinib -0.111 | crizotinib -0.097 | tozasertib 0.009 | doramapimod -0.245 | bafetinib -0.132

NUDT5 (UniProt C9JYY9)
inactive: tozasertib 0.004

NR3C1 isoform 3 (UniProt P04150)
Chain of UniProt P04150 (P04150 whole entry, looked up): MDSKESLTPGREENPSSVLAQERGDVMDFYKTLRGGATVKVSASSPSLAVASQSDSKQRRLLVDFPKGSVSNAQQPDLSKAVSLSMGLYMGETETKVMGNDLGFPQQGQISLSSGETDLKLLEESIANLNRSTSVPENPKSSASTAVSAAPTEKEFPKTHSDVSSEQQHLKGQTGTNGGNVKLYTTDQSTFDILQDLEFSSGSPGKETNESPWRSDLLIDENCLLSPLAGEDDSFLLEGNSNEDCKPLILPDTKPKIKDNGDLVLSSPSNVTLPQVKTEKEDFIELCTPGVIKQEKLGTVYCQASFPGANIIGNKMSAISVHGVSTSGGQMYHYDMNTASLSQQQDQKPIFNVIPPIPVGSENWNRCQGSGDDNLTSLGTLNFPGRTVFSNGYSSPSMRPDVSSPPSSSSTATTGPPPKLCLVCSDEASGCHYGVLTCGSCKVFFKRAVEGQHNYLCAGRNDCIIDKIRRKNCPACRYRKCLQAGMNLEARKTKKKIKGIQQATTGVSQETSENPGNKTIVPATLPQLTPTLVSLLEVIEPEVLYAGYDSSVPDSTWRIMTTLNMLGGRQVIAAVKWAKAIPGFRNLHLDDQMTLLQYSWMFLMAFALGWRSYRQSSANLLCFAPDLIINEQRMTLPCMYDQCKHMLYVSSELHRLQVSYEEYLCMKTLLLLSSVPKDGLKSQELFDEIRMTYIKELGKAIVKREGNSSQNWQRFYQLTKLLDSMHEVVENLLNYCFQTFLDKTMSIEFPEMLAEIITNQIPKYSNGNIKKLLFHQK
inactive: pictilisib -0.26 | crizotinib 0.012 | [1] 0.057 | duvelisib 0.046 | gandotinib -0.091 | tozasertib 0.012 | doramapimod -0.005 | bafetinib -0.027 | [2] 0.073

MSH2 (UniProt P43246)
inactive: lapatinib -0.005 | pictilisib -0.003 | crizotinib -0.04 | [1] 0.028 | duvelisib -0.001 | gandotinib -0.068 | tozasertib 0.002 | doramapimod 0.013 | bafetinib -0.026 | [2] 0.002

MTFP1 (UniProt Q9UDX5)
inactive: lapatinib 0.026 | pictilisib 0.017 | crizotinib 0.097 | duvelisib -0.01 | gandotinib 0.059 | tozasertib 0.006 | doramapimod -0.043 | bafetinib 0.01 | [2] 0.067
active: [1] -0.364

NEBL (UniProt O76041)
inactive: lapatinib 0.054 | pictilisib -0.046 | crizotinib 0.09 | [1] 0.106 | duvelisib 0.023 | gandotinib -0.204 | tozasertib 0.01 | doramapimod -0.006 | bafetinib -0.037 | [2] -0.076

NAA16 (UniProt Q6N069)
inactive: lapatinib 0.048 | pictilisib -0.108 | duvelisib 0.029 | tozasertib -0.016 | bafetinib 0.022

MSH6 (UniProt P52701)
inactive: lapatinib -0.004 | pictilisib -0.005 | crizotinib -0.076 | [1] -0.003 | duvelisib 0.014 | gandotinib -0.087 | tozasertib 0.013 | doramapimod 0.037 | bafetinib -0.051 | [2] 0.022

NAT1 (UniProt P18440)
Chain of UniProt P18440 (P18440 whole entry, looked up): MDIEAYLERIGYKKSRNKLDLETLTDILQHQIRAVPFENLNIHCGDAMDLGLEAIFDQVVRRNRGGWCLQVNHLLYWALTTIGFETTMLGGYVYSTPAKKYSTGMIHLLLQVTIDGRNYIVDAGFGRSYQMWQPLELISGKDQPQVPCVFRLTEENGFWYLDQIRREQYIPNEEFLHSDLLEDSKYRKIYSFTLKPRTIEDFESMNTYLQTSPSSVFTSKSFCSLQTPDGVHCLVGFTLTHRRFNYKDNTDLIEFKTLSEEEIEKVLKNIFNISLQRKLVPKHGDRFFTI
inactive: lapatinib 0.026 | pictilisib 0.111 | crizotinib -0.227 | [1] -0.089 | duvelisib 0.006 | gandotinib 0.004 | tozasertib -0.048 | doramapimod 0.058 | bafetinib 0.006 | [2] 0.083

NF1 (UniProt P21359)
Chain of UniProt P21359 (P21359 whole entry, looked up): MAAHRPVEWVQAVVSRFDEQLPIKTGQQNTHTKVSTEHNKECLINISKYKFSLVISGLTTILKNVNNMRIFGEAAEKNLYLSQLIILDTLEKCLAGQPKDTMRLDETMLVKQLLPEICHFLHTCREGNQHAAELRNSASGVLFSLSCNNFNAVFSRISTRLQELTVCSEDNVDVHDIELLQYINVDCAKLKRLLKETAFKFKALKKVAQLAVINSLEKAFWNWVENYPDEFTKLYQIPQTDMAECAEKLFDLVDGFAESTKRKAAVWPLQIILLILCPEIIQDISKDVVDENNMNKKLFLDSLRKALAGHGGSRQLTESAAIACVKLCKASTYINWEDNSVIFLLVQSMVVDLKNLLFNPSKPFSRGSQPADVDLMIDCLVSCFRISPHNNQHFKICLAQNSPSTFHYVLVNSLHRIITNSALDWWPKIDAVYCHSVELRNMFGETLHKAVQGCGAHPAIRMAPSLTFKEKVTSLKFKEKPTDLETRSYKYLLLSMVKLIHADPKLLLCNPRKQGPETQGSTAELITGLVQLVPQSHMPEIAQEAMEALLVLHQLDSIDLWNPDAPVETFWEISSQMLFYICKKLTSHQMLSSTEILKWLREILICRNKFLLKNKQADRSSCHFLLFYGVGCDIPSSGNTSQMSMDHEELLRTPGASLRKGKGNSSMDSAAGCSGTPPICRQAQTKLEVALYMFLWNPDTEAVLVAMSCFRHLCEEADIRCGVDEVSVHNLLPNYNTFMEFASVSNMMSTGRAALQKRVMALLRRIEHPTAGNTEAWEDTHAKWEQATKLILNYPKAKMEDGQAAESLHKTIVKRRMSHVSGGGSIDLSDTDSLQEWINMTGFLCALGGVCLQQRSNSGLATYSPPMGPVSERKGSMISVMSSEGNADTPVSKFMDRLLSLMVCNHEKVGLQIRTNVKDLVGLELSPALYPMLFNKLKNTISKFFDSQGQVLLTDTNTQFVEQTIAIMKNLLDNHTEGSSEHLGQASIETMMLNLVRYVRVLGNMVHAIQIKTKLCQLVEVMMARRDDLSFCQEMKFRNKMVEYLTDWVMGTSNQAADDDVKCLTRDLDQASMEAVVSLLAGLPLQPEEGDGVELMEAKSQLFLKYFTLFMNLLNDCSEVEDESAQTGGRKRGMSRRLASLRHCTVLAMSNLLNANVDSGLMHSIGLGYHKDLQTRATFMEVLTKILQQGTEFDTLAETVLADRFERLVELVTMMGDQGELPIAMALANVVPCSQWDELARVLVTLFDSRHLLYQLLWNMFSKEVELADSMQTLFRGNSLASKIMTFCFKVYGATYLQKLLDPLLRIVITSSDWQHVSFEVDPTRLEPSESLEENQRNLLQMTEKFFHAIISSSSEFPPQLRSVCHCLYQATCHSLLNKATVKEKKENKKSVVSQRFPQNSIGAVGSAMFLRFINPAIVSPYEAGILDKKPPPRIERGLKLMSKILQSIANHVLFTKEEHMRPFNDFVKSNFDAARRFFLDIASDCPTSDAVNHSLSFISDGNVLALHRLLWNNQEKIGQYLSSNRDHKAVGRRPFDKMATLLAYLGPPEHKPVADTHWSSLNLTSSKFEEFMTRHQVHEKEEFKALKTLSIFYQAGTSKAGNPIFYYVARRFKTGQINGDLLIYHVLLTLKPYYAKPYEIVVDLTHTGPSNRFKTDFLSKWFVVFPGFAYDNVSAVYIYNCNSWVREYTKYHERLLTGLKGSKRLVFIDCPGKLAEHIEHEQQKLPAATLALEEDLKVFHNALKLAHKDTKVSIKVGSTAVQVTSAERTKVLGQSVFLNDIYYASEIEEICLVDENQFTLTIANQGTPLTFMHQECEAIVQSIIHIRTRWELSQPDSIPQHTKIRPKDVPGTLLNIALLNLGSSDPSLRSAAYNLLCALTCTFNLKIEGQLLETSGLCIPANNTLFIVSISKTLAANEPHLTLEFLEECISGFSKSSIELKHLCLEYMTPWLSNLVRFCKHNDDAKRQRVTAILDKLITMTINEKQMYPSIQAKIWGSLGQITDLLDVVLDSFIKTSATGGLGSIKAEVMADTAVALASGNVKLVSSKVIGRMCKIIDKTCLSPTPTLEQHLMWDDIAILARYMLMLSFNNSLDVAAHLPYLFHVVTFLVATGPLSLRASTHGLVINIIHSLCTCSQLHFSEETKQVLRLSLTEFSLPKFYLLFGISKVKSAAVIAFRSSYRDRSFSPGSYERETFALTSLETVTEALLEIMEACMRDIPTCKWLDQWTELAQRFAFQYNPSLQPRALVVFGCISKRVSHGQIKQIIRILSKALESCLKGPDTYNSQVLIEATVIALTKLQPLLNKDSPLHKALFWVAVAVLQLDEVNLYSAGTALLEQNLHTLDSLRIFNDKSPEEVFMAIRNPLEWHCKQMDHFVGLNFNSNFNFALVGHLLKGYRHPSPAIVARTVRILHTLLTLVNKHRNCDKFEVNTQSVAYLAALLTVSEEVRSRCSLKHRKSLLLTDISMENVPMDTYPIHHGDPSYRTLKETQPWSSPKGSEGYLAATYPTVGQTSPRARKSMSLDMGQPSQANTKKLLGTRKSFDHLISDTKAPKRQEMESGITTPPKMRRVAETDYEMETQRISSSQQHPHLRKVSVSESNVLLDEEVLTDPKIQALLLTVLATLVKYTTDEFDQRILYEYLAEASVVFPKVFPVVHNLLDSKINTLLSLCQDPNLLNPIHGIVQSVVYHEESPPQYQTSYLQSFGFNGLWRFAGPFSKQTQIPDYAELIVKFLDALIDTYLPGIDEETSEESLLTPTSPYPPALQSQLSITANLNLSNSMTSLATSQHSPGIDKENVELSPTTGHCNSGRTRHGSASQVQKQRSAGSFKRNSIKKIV
inactive: lapatinib -0.034 | pictilisib -0.022 | crizotinib -0.075 | [1] -0.031 | duvelisib -0.001 | gandotinib -0.108 | tozasertib -0.014 | doramapimod -0.009 | bafetinib -0.041 | [2] 0.049

MYLK (UniProt Q15746)
active: doramapimod 0.611 | bafetinib 0.712
inactive: lapatinib -0.006 | pictilisib 0.015 | crizotinib 0.082 | [1] -0.181 | gandotinib 0.033 | tozasertib 0.114 | [2] -0.047

ORC3 (UniProt Q9UBD5)
inactive: lapatinib 0.213 | [1] 0.129 | gandotinib -0.311 | [2] 0.082
